# Measured values published in PubChem BioAssay AID1508602 (The Scripps Research Institute Molecular Screening Center, 2020).
# The whole screen tested about 650,000 compounds, of which about 6,800 (1%) were called active. The full list was thinned out, with actives kept by preference. A number with no mark means an inactive call. Rule as the data show it: active = activation above about 4.9%; inactive = the rest.
# Target: G-protein coupled receptor 151 (Homo sapiens) (UniProt Q8TDV0)
# Assay: activates the human receptor GPR151, primary screen, cell-based, PathHunter beta-arrestin, luminescence (AID 1508602);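 also: 0% = median of compound wells and 100% = cells with positive control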
# Conditions: PathHunter beta-arrestin GPR151 cells, at 11.2 µM, stronger effect = higher value
# Sequence of G-protein coupled receptor 151 (Homo sapiens) (Q8TDV0 whole entry, looked up): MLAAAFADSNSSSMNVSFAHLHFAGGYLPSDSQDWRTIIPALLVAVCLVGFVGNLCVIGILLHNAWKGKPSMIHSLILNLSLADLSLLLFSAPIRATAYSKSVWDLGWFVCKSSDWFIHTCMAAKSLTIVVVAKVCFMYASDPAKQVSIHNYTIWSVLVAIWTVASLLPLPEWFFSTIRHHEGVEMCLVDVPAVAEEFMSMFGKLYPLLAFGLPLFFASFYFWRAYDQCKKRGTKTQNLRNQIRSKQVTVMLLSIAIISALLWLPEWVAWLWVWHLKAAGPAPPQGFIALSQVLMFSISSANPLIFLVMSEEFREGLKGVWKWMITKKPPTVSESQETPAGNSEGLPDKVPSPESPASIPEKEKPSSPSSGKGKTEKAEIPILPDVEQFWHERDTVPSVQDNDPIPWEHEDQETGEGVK
row,SMILES,activation
1,CCOC(=O)c1c(NC(=O)c2cc(S(N)(=O)=O)c(Cl)cc2Cl)sc2c1CCC(C)C2 (centres undefined),0.0074%
2,O=C(NCCc1ccc(O)cc1)c1cccc(Nc2ccncn2)n1,-1.69%
3,Cc1c(Cl)cccc1-n1c(/C=C/c2cccc3ccccc23)nc2ccccc2c1=O,1.58%
4,Cc1cc(=O)[nH]c(SCC(=O)Nc2ccc(C(N)=O)cc2)n1,-0.979%
5,Cn1cnnc1Sc1nc2c(c(=O)n(C)c(=O)n2C)n1Cc1ccc(F)cc1,-1.79%
6,CCOC(=O)c1cc2cc(-c3c(C(=O)OCC)oc4cc(O)cc(O)c4c3=O)ccc2o1,0.272%
7,C=CCN(c1ccc(C(=O)Nc2ccc(OCc3ccccc3)cc2)cc1)S(C)(=O)=O,5% (active)
8,COc1ccccc1Nc1nc(-c2ccc(Br)cc2)cs1,-0.402%
9,CC(C)c1nc(CNC(=O)Cn2nnnc2CN2C[C@@H](C)O[C@@H](C)C2)cs1,0.432%
10,COC(CNC(=O)CC(NS(=O)(=O)c1ccc(C)cc1)c1ccco1)OC (centres undefined),-0.827%
11,Cc1sc(NC(=O)CN(C(=O)CCc2ccccc2)C2CCCC2)c(C(N)=O)c1C,0.0057%
12,COc1ccc(COC(=O)NNC(=O)c2cccc(Cl)c2)cc1,6.17% (active)
13,CC(C)[C@@H](N)Cn1nc(-c2cccs2)ccc1=O,0.507%
14,C=CCN1C(=O)CC(C(=O)OC)C12CCN(C1CCN(C(=O)OCC)CC1)CC2 (centres undefined),12.8% (active)
15,CCOC(=O)C1(Cc2cccc(OC)c2)CCCN(C(=O)COc2ccccc2OC)C1 (centres undefined),2.47%
16,O=C(NCCOc1ccccc1)c1cnc(N2CCN(c3ccccn3)CC2)s1,7.58% (active)
17,Cc1ccc(C(=O)COc2ccc(C#N)cc2)c(C)c1,0.546%
18,Cc1csc(NC(=O)CSc2nnc(Cc3cccn3C)n2-c2ccccc2)n1,0.245%
19,O=C(N/N=C/c1cccc(Cl)c1Cl)c1ccc(O)cc1,0.598%
20,Cc1ccccc1C(=O)NNC(=O)c1ccc(NC(=O)C(C)C)cc1,1.54%
21,Fc1ccc(C2Oc3ccc(Cl)cc3C3CC(c4cccs4)=NN32)cc1 (centres undefined),0.238%
22,O=CN1CCN(CCC(=O)Nc2ccccc2)CC1,5.13% (active)
23,O=C(NCCO)c1cnc(NC2CCN(Cc3ccccc3)CC2)s1,7.19% (active)
24,CCOc1ccc(/C(O)=C2/C(=O)C(=O)N(CCN(CC)CC)C2c2ccc(C)cc2)c(C)c1 (centres undefined),0.496%

row,SMILES,activation
1,CCNc1nc(NC(C)C)nc(OCCOC(C)=O)n1,5.11% (active)
2,CC(C)n1nccc1-c1nnc(NC(=O)Cc2ccc(F)cc2)o1,3.52%
3,COc1nc(Nc2ccccc2)nc(-c2c(C)noc2C)n1,5.15% (active)
4,COc1ccc(NC(=O)CCC(=O)N/N=C/c2ccccc2Cl)cc1,0.396%
5,Oc1ccc(-c2cnc3ccc(NC4CCOCC4)nn23)cc1,-0.504%
6,CCCc1c(C)nc2c(C(=O)NC3CCCCCCC3)c[nH]n2c1=O,1.02%
7,Cc1ccc(NC(=O)CSc2nnc(-c3ccc(N)cc3)n2C)cc1Cl,5.78% (active)
8,Nc1ccc(C(=O)Nc2nc3ccc(C(=O)N4CCCCC4)cc3s2)cc1,-0.249%
9,Cc1ccc(C(=O)NCc2nc3nc(C)cc(C)n3n2)cc1,0.459%
10,Cc1ccc2[nH]c3c(=O)n(CC(=O)NCCC4=CCCCC4)cnc3c2c1,0.423%
11,CCOC(=O)c1ccc(NC(=O)c2ncn(-c3ccccc3)n2)cc1,5.91% (active)
12,CCC(C(=O)N1CCCCC1)n1c(C)c2cnn(-c3ccccc3)c(=O)c2c1C (centres undefined),5.32% (active)
13,Cn1ncc2c(NNC(=O)c3ccc(C(C)(C)C)cc3)ncnc21,1.02%
14,COc1ccc(C=O)cc1OCc1ccc(F)cc1,4.92% (active)
15,CCN1CCN(c2cc(Nc3cccc(OC)c3)c3c4c(onc24)-c2ccccc2C3=O)CC1,-1.99%
16,COc1cc(C2C3=C(CCCC3=O)NC3=C2C(=O)CCC3)cc(Cl)c1O,1.16%
17,Cc1ccc(NC(=O)CSc2nnc(-c3ccc(O)cc3)n2C)cc1N,-0.276%
18,O=C(Cc1csc(SCc2cccc(Cl)c2)n1)NC1CCCC1,-0.537%
19,NC(=O)C12CC3CC(CC(C3)C1)C2,-0.0547%
20,O=C(O)c1cc([N+](=O)[O-])c(NCc2ccccc2)c([N+](=O)[O-])c1,0.643%
21,CN(CC(=O)Nc1ccccc1Cl)S(=O)(=O)c1ccc(F)cc1,-1.27%
22,CCSc1nc2sccn2c(=O)c1C(=O)NC(Cc1ccccn1)C(F)(F)F (centres undefined),4.95% (active)
23,COc1ccc(CCNC(=O)Cn2cnc3sc4c(c3c2=O)CCC4)cc1OC,0.328%
24,COc1cccc(NC(=O)c2sc3ncn(CC(=O)Nc4ccccc4OC)c(=O)c3c2C)c1,0.463%

row,SMILES,activation
1,Cc1ccc(C(=O)NCC(=O)OCC(=O)Nc2cccc(Cl)c2)s1,0.82%
2,Cc1cccc(OCCN2CCNCC2)c1C,0.825%
3,CN(C)CCNC(=O)C(=O)NCC1OCCCN1S(=O)(=O)c1ccc(F)cc1 (centres undefined),-0.149%
4,O=C1NC2(CCN(CC(=O)N3CCCCC3)CC2)Nc2ccccc21,-0.0006%
5,CN(Cc1nc(-c2ccc3c(c2)OCO3)no1)C1CCCc2ccccc21 (centres undefined),6.73% (active)
6,Cc1cccc(CN2CCN3C(=O)[C@H](Cc4cnc[nH]4)NC(=O)[C@H]3C2)n1,0.592%
7,Cc1ccc(N2C(=O)NC(NC(=O)c3cccs3)(C(F)(F)F)C2=O)cc1 (centres undefined),1.1%
8,O=C(c1ncoc1-c1cccs1)N1CCN(c2ccc(C(F)(F)F)cn2)CC1,0.0668%
9,COc1ccc(NC(=O)Cn2nnc(-c3ccccc3NC(=O)c3cccc(C)c3)n2)cc1,-0.639%
10,O=C(Cn1c(=O)n(Cc2ccc3c(c2)OCO3)c(=O)c2cccnc21)Nc1ccc(F)cc1,-0.979%
11,O=C1N=C(N2CCN(c3ccc([N+](=O)[O-])cc3)CC2)S/C1=C/c1ccccc1,-0.706%
12,COc1ccccc1N1CCN(CCNC(=O)c2ccc(F)cc2)CC1,-2.55%
13,O=C1CCC(CCNCCOc2ccccc2)N1CCc1ccccc1 (centres undefined),8.35% (active)
14,CCc1cc(C(=O)COc2ccc([N+](=O)[O-])cc2)c(O)cc1O,-0.273%
15,CCCN1C(=O)C(NS(=O)(=O)c2ccc(N)cc2)(C(F)(F)F)C(C(=O)OC)=C1C (centres undefined),6.6% (active)
16,O=C(C(Cc1ccccc1)N1C(=O)C2C3CCC(C3)C2C1=O)N1CCOCC1 (centres undefined),0.906%
17,Cc1nn(C)c(C)c1-c1nc(Nc2ccc(Oc3ccccc3)cc2)c2ncn(-c3ccsc3)c2n1,0.158%
18,COc1ccccc1-c1cc(N)n(S(=O)(=O)c2ccccc2)n1,-0.0893%
19,COc1cccc(/C=C(/C#N)C(=O)Nc2ccc(F)cc2)c1O,0.228%
20,Cc1cc(N2CCCC2)nc(N2CCN(C(=O)c3ccccc3Cl)CC2)n1,0.558%
21,Cc1nc([N+](=O)[O-])cn1CC(=O)C12CC3CC(CC(C3)C1)C2,0.332%
22,CCC1=C(C)c2cc3nc(C(=O)OCc4ccccc4)c(C)c-3c(C)n2C1C (centres undefined),5.68% (active)
23,COc1cccc(C(=O)Nc2ccc(N3CCCC3=O)cc2)c1,-9.98%
24,O=C1N(CC2CCCCC2)CCN1c1ccc(C(F)(F)F)cn1,-0.812%

row,SMILES,activation
1,COc1cccc(NC(=O)CCCOc2ccc(C)cc2)c1,0.676%
2,COc1cccc(C(=O)COC(=O)c2c3c(nc4ccccc24)CCCC3)c1,1.21%
3,CC(C)(C)C(=O)/C=C/c1ccccc1O,0.824%
4,Cc1ccc(C)n1-c1ccc(C(=O)NCC(c2ccco2)N(C)C)cc1 (centres undefined),0.754%
5,CCN1CCN(C(=O)c2cc3c(=O)n(C)c4ccccc4c3s2)CC1,0.989%
6,CCOc1ccc(NC(=O)NC(=O)N(C)S(C)(=O)=O)cc1,-0.0562%
7,CC(=O)NCc1nnc2n1CCN(Cc1ccc(-c3ccccc3)cc1)CC2,-0.371%
8,COC1(C(F)(F)F)NC(=O)N(c2ccccc2)C1=O (centres undefined),-1.06%
9,O=c1cc(-c2cc3cc(Cl)ccc3oc2=O)c2ccc(O)cc2o1,-0.104%
10,Cc1cccc(NC(=O)/C(=C\c2ccco2)NC(=O)c2ccccc2Br)c1,2.08%
11,CN1NC2(CCCCC2)N(c2ccccc2)C1=S,0.403%
12,C#CCN1C(=O)S/C(=C/c2cc(Cl)c(O)c(OC)c2)C1=O,2.53%
13,Cc1cc2nc(-c3cccc(NC(=O)COc4ccc(Br)cc4)c3)oc2cc1C,-0.225%
14,Cc1ccsc1C(=O)OCc1nc2ccccc2s1,-2.54%
15,CCOc1ccc(-c2cc(C(=O)NCCCN3CCN(C)CC3)c3ccccc3n2)cc1,2.73%
16,O=C(NC1CCCCC1N1C(=O)CSC1=O)c1ccccc1F (centres undefined),0.048%
17,N#CCCn1c2ccc(Cl)cc2c2cc(Cl)ccc21,2.4%
18,COc1ccc(/C(=N/C(N)=S)Nc2ccccc2)cc1,-0.629%
19,CC(=O)c1c(C)[nH]c(C(=O)Nc2cc(S(=O)(=O)N(C)C)ccc2C)c1C,0.871%
20,CCOC(=O)C1CCN(C(=O)CN2C(=O)c3cccnc3Oc3ccc(C)cc32)CC1,2.66%
21,Cn1c(/C=C2\C(=O)Nc3ccccc32)nc2ccccc2c1=O,1.31%
22,Cc1nnc(SCC(=O)NCc2ccccc2)s1,6.39% (active)
